The text below walks through data of PubChem BioAssay (NCATS).

Structures are written as SMILES. Records with an inconclusive call do not appear. Entries that show only a call come without a potency. Calls of active or inactive are those of the source. Calls come from the whole dose curve; as a rule, active = well fitted inhibition curve with a large enough effect; inconclusive = small, poorly fitted or top-dose-only effect; inactive = flat fitted curve, though single readings scatter.

The target in this assay is Aldehyde dehydrogenase, mitochondrial (Homo sapiens) (UniProt P05091). Briefly: qHTS for Inhibitors of the Aldehyde Dehydrogenase Family (ALDH2) Primary screen (AID 2061308). Note: nearly all actives have a fitted effect of over 55% in size. To be noted: ALDH2 enzyme inhibition qHTS, 1536-well; series mostly up to 56 µM. A general note: In qHTS, concentration-response curves come from the screen itself.
For the compound `CC1(C)CCCC2(C)C1C(=O)C=C(C(=O)O)C2(O)C(=O)O` (stereo not drawn), the Potency result is “inactive”.

As to `CCN(CC)c1ccc2c(O)c(C=Nc3ccc(CC(=O)O)c(-c4c5c(nc6ccccc46)CCC(C(=O)NN)C5)c3)c(=O)oc2c1` (stereo not drawn), the Potency result was “inactive”.

Turning to `COc1ccc(/C=C/C(=O)O[C@@H]2[C@@H](O[C@@H]3O[C@H](CO)[C@@H](O)[C@H](O)[C@H]3O)[C@@H](O)[C@H](O[C@H]3C4C=CO[C@@H](O[C@@H]5O[C@H](CO)[C@@H](O)[C@H](O)[C@H]5O)C4[C@@]4(CO)O[C@@H]34)O[C@H]2C)cc1` (stereo partly drawn), the Potency entry is “inactive”.

Regarding `CC(C)=CCC[C@](C)(O[C@@H]1O[C@H](CO[C@@H]2O[C@@H](CO)[C@H](O)[C@H]2O[C@@H]2OC[C@@H](O)[C@H](O)[C@H]2O)[C@@H](O)[C@H](O)[C@H]1O)[C@H]1CC[C@]2(C)[C@@H]1[C@H](O)CC1[C@@]3(C)CC[C@H](O[C@@H]4O[C@H](CO)[C@@H](O)[C@H](O)[C@H]4O[C@@H]4O[C@H](CO)[C@@H](O)[C@H](O)[C@H]4O)C(C)(C)C3CC[C@]12C` (stereo partly drawn), the activity change, negative = inhibition is 1.66% [at 11.2 µM] (inactive).

On to `Cc1ccc(C)c(NC(=O)[C@@H]2CCCN2S(=O)(=O)c2cccc3cccnc23)c1`, for which the Potency result was “inactive”.

Regarding `C=CC1(C)CC(O)C(C(=C)C(=O)OC)C(O)C1C(=C)CO` (stereo not drawn), the Potency result is “inactive”.

As to `COc1cc(C(=O)OC[C@@]2(O)CO[C@@H](O[C@H]3[C@H](Oc4ccc(C(=O)O)cc4OC)O[C@H](CO)[C@@H](O)[C@@H]3O)[C@@H]2O)ccc1O`, the Potency result was “inactive”.

As for `O=C(/C=C/c1ccc(O)cc1)O[C@H]1[C@H](OC2CCCCC2O)O[C@H](CO)[C@@H](O)[C@@H]1O` (stereo partly drawn), the Potency entry is “inactive”.
